Experimental data: PubChem BioAssay AID588590 (National Center for Advancing Translational Sciences (NCATS), 2011)
Values joined by “and” are separate entries in the source; they are usually repeats but may differ in a detail not shown here. Equal entries are not always repeated. About 4,000 (1%) of roughly 390,000 compounds were called active. Another 7% or so got no clear call; they are omitted. Calls follow the shape of the dose curve; as a rule, active = well fitted inhibition curve with a large enough effect; inconclusive = small, poorly fitted or top-dose-only effect, or another doubt; inactive = no such curve, though single readings can be large or run the other way. Shown is part of a subset that was picked to be rich in actives. Some structures have more than one record in an assay (separate samples or runs), and their calls can disagree.

molecular target: DNA polymerase iota (Homo sapiens) (UniProt Q9UNA4); assay: qHTS for Inhibitors of Polymerase Iota; conditions: Pol iota fluorescent replication assay, 10 min; series mostly up to 115 µM; activity, negative = inhibition: at the top concentration
Sequence (Q9UNA4 whole entry, looked up): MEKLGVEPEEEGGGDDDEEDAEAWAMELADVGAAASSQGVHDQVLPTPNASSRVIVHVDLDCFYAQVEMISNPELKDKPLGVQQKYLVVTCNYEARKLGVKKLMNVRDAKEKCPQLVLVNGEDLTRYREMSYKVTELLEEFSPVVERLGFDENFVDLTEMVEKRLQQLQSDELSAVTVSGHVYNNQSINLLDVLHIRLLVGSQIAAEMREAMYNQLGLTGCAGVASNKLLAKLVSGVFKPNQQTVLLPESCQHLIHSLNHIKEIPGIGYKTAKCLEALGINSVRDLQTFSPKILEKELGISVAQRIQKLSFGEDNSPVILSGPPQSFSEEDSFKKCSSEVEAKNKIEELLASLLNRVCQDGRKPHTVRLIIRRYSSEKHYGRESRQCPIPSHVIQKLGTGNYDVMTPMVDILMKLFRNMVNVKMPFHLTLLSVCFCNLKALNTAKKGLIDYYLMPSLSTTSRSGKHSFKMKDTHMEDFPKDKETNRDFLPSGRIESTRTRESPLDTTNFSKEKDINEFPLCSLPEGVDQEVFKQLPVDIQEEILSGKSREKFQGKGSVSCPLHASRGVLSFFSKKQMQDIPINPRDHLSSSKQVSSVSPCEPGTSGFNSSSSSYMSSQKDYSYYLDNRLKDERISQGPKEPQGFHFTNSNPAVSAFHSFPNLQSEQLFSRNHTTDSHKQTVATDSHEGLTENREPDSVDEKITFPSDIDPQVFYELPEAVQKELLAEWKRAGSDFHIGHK
Summary of the method: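 Fluorescent replication assay read twice, at 0 min and 10 min after adding 50 nM (final) substrate. Enzyme (10 nM) and compounds were first incubated 15 min at room temperature; enzyme-free buffer wells were negative controls.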
Potency is read from the fitted curve at half-maximal effect.

activity, negative = inhibition, inactive:
CCC(Sc1nnc(-c2ccc(OC)cc2)c(-c2ccc(OC)cc2)n1)C(=O)NC1CCCCC1 (stereo not drawn) 9.48%, CCCS(=O)(=O)Nc1cccc(-c2cn3ccsc3n2)c1 0.928%, Cc1ccc(-n2ncc3c(=O)n(-c4ccc(C)c(C)c4)c(-c4ccco4)nc32)cc1 24.7%, CCc1nn(CC(=O)Nc2cccc(C)c2C)c(=O)c2cc3sccc3n12 -1.22%, CCOc1ccc(OCC)c(NC(=O)CN(c2ccc(C)cc2)S(=O)(=O)c2c(C)n[nH]c2C)c1 9.87%, Cc1c(N=Nc2ccc(N(C)C)cc2)c(=O)n(-c2ccccc2)n1C 7.1%, COc1ccc(C)cc1NC(=O)C(=O)NCCc1sc(-c2cccc(C)c2)nc1C 32%, CCOc1cc2[nH]c(=O)n(Cc3ccc(C(=O)NCCN(CC)CC)cc3)c(=O)c2cc1OCC 22.6%, COc1cc(CCC(=O)OCC(=O)Nc2cccc(S(N)(=O)=O)c2)cc(OC)c1OC 13.9%, CC(C)CNC(=O)COC(=O)/C=C/c1ccco1 -29.3%, Cc1noc2ncnc(NCc3ccccc3Cl)c12 -9.96%, CN1CCN(/[N+]([O-])=N/Oc2ccc([N+](=O)[O-])cc2[N+](=O)[O-])CC1 22.3%, CCCCCC(=O)Nc1ccc(S(=O)(=O)Nc2ccc(Cl)nn2)cc1 -8.6%, O=C(C[n+]1ccncc1)c1ccc2c(c1)CCCC2 6.27%, COc1cc(/C=C/C(=O)OCC(=O)NC(=O)NCc2ccccc2)ccc1OCC#N -6.58%, Cc1ccc(/C=C(\C#N)C(=O)Nc2cc(C)ccc2C)cc1 -3.12%, O=C(Cn1cnc2ccccc2c1=O)NNC(=O)c1ccccc1F 85.9%, CN(C(=O)CSc1nnc(NC(=O)Nc2ccccc2)s1)c1ccccc1 8.04%, CN(Cc1ccccc1)c1ccc(-c2nc(-c3ccccc3)no2)cc1[N+](=O)[O-] 51.2%, O=C(O)C1=C/C(=C/C=[N+]2c3cc(O)c(O[C@H]4OC(CO)[C@@H](O)[C@@H](O)[C@@H]4O)cc3C[C@@H]2C(=O)[O-])C[C@H](C(=O)O)N1 (stereo partly drawn) -28%, Cc1ccc2[nH]c3c(=O)n(CC(=O)NC(C)C)ncc3c2c1 -5.61%, O=C(NC(=S)Nc1ccc(Cl)c(C(=O)O)c1)c1cncc(Br)c1 -13.8%, O=C(Cc1cccs1)Nc1ccc([N+](=O)[O-])cc1 -7.17%, CCN(CC)S(=O)(=O)c1cccc(-c2n[nH]c(=S)n2/N=C/c2ccc(C(=O)OC)cc2)c1 10.3%, Cc1c(C)n(Cc2ccc(Cl)cc2)c2ccc(C(=O)NCCc3ccc(S(N)(=O)=O)cc3)cc12 -6.81%, Cc1noc(C)c1S(=O)(=O)Nc1ccc(C(=O)O)cc1 -10.9%, CCCc1nc2sc3c(c2c(=O)n1NC(=O)CCCl)CCCC3 -14.2%, CCOc1ccc(-n2nc3ccc(NC(=O)c4ccc(OC)c(Cl)c4)cc3n2)cc1 23.2%, COC(=O)c1ccccc1NC(=O)Cn1c(=O)cc(C)c2c(C)nn(-c3cccc(Cl)c3C)c21 34.6%, COc1ccc(-n2c(=O)c3sc4ccccc4c3n(CC(=O)Nc3cccc(C)c3)c2=O)cc1 10.2%, CCc1nnc2c3ccccc3nc(N3CCN(c4ccc(C)cc4C)CC3)n12 37.9%, COc1ccccc1NC(=O)C1=C(C)Nc2ncnn2C1c1sccc1C (stereo not drawn) -10.5%, O=C(COc1ccc([N+](=O)[O-])cc1)Nc1cccc(C(=O)Nc2ccccc2C(=O)O)c1 4.15%, O=C(CC1N=C2c3ccccc3N=C(SCc3cccc(Cl)c3)N2C1=O)NCc1ccc2c(c1)OCO2 (stereo not drawn) -13.6%, Cn1c(=O)c2c(-c3ccccc3Br)n(Cc3ccccc3)cc2n(C)c1=O 4.59%, CN1CCN(C(=O)c2ccc(NS(=O)(=O)c3ccccc3)cc2)CC1 20.4%, CN(Cc1ccccc1)c1ccc(/C=C/c2ccnc3ccccc23)cc1 0.933%, CCOC(=O)c1cccc(NC(=O)c2cc(S(=O)(=O)N3CCCC(C)C3)cn2C)c1 (stereo not drawn) 3.29%, Cc1ccc(S(=O)(=O)c2nc(-c3ccco3)oc2SCC(=O)Nc2ccc(F)cc2)cc1 -29.2%, CSc1nc(-c2ccccc2Cl)nc2c1Cc1c(CO)cnc(C)c1O2 -7.6%, COc1ccc(C2(Nc3cccc(F)c3)C(=O)c3ccccc3C2=O)cc1 21.1%, Cc1ccc(C(=O)OCC(=O)N2CC(C)CC(C)C2)cc1S(=O)(=O)N1CCCCC1 (stereo not drawn) 50.2%, O=C(CSc1nc(=O)n(Cc2cccnc2)c2c1CCC2)Nc1ccc(F)cc1F 30.7%, Cc1ccc(C)c(NC(=S)NNC(=S)Nc2ccc(C(C)C)cc2)c1 -14.7%, Cc1cc(C)c2oc(C(=O)Nc3ccc(S(=O)(=O)N4CCCCCC4)cc3)cc(=O)c2c1 5.81%, CC1CCN(C(=O)CCc2nnc3ccc(NCc4ccco4)nn23)CC1 19.1%, CC(C)(C)OC(=O)N1CCC(c2c(C(=O)NCc3ccccn3)cnn2-c2ccc(F)cc2)CC1 23.8%, C/C(CC(=O)N1CCN(C=O)CC1)=N\NC(=O)c1ccc(Br)cc1 -25.6%, CCN(C(=O)Cn1c(=O)nc(-c2ccccc2)c2cc(Cl)ccc21)c1cccc(C)c1 24.1%, COc1ccc(Nc2ncc3c(n2)CCN(C(=O)OC(C)(C)C)C3)cc1 10.5%, Cc1cc(=O)oc2c(C)c(OCC(=O)NCCN3CCOCC3)ccc12 20.5%, CCc1nnc(SCc2nc(-c3cccc(C)c3)oc2C)c2cc3sc(C)cc3n12 11.7%, CCc1c(C)sc(NC(=O)C2c3ccccc3Oc3ccccc32)c1C(=O)OC(C)C -4.88%, COc1cc(Cl)ccc1Nc1ncc(C(=O)N2CCN(c3ccccc3OC)CC2)c2ccccc12 25.4%, CCN(CC)c1nc(C#N)nc(OC)n1 -19.6%, O=C(Nc1ccc(S(=O)(=O)N2CCC(c3nc4ccccc4s3)CC2)cc1)c1ccccc1F 19.1%, CC(CNC(=O)c1ccc(N)cc1)NC(=O)c1ccc(N)cc1 (stereo not drawn) 34.8%, Cn1c(=O)c2c(nc(SCC(=O)Nc3ccc(F)cc3)n2Cc2ccccc2)n(C)c1=O 23.2%, O=C(OCN1C(=O)c2ccccc2C1=O)/C(=C\c1ccco1)NC(=O)c1ccccc1 -18.1%, CN(C)c1ccc(/C=C/c2sc3ccccc3[n+]2CCCCBr)cc1 41.8%, CCc1ccccc1NC(=O)Cn1c(=O)n(-c2cccc(C)c2)c(=O)c2c1c1cc(OC)ccc1n2C 13.1%, CCc1nnc(NC(=O)CCC(=O)NCc2ccccc2OC)s1 14.9%, CC(=O)N1CCCc2cc(S(=O)(=O)N3CCC(C(=O)NCc4ccc(F)cc4)CC3)ccc21 25.4%, CCOc1ccc(CNCCSc2nnnn2C)cc1 -4.68%, Nc1ncnc2nnsc12 -2.97%, CCOc1ccc(/C=C(\C#N)c2nc3ccccc3c(=O)[nH]2)cc1OC 17.8%, CCn1c(C)c(C)c2cc(C(=O)NCCc3cc(OC)ccc3OC)ccc21 10.3%, COc1cccc(-c2nn(-c3ccccc3)cc2/C=C(\C#N)C(=O)NCCCn2ccnc2)c1 196%, COC(=O)c1ccc(C(NC(=O)OCc2ccccc2)/C(C)=C/[C@@H](C)C(=O)NCc2ccc(OC)c(OC)c2)cc1 (stereo partly drawn) 3.74%, COc1cccc2c1cc1c(=O)n(CC(=O)N3CCN(c4ccccc4)CC3)nc(C)n12 -0.0822%, CCC(CC)c1nn2cc(-c3ccccc3)nc2s1 -4.42%, Cc1ccc(C)c(N2CCN(C(=O)Cn3nc(C)c4sc5ccccc5c4c3=O)CC2)c1 13.8%, COc1ccc(C2Nc3ccc(NC(=O)COC(C)=O)cc3C(=O)N2Cc2ccccc2)cc1COc1ccc(NC(C)=O)cc1 (stereo not drawn) 15.4%

Potency, inactive and 44.7 µM (active):
CN(Cc1ccco1)S(=O)(=O)c1nnc(NC(=O)c2ccccc2)s1

Potency, active:
Cc1nc2nc(SCC(=O)NCc3ccco3)nn2c(C)c1Cc1ccccc1 50.1 µM, COCCNC(=O)Nc1ccc2nc(-c3ccco3)c(-c3ccco3)nc2c1 2.82 µM, O=C(N/N=C/C=C/c1ccco1)c1cccs1 22.4 µM, CCCC(=O)n1nc(-c2ccccc2)nc1N 79.4 µM, O=c1/c(=C/c2ccc(CNS(=O)(=O)c3ccccc3)o2)sc2n1CCN=2 35.5 µM, Cc1ccc(N2NC(=O)/C(=C/C=C/c3ccco3)C2=O)cc1C 20 µM, O=c1ccc2c(-c3ccccc3S(=O)(=O)O)c3ccc(O)c(O)c3oc-2c1O 1.12 µM, CCOc1ccccc1CNC(=O)Nc1cn(CC(C)C)c(=O)c2ccccc12 39.8 µM, O=C(O)C(c1ccccc1)N1C(=O)/C(=C\c2ccc(-c3cccc(Cl)c3)o2)SC1=S (stereo not drawn) 31.6 µM, CN(C)/C=C1/Nc2ccccc2C1=O 28.2 µM, Cc1ccc(NC(=O)c2cc(-c3ccc(C)o3)nc3ccccc23)nc1 20 µM, Oc1c(CN2CCOCC2)ccc(CN2CCOCC2)c1O 10 µM, CCc1nnc(NC(=O)Cc2cccs2)s1 11.2 µM, CN(C)c1ccc(/C=C/c2sc3ccccc3[n+]2C)cc1 79.4 µM, Cc1nc(N2CCOCC2)sc1C(=O)NN 7.08 µM, COc1ccc2[nH]c3c(C)c4cc[n+](C)cc4c(C)c3c2c1 12.6 µM, C/C(=N\Nc1ccc(S(N)(=O)=O)cc1[N+](=O)[O-])c1cccs1 25.1 µM, CN1CCOC1c1ccc(C2OCCN2C)cc1 (stereo not drawn) 20 µM

Potency, inactive:
COc1ccccc1CNC(=O)CS(=O)(=O)c1cccc2nsnc12
